# In PubChem BioAssay:
# Values joined by “and” are separate entries in the source; they are usually repeats but may differ in a detail not shown here. Equal entries are not always repeated. Records with an inconclusive call do not appear. Active and inactive are the calls of the source.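 Rule for the calls, unless noted: active = normalized viability below 100% at a tested concentration; inactive = the rest.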
# What was measured:
# [1] = P. berghei load reduction in hepatocytes – cell-based, HepG2, luciferase luminescence, HepG2 viability, primary screen (AID 624349; in the data active = parasite load remaining mostly below about 12%, no sharp cut-off; inactive = mostly above about 10%;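 note: 100% = mean of DMSO negative control wells on the same plate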); conditions: P. berghei liver stage in HepG2, luciferase luminescence, concentration not given here; parasite load remaining: stronger effect = lower value; viability: measured here: HepG2 viability without parasites
# [2] = test system: Aerobactin synthetase IucA (Klebsiella pneumoniae); experiment: inhibition of K. pneumoniae IucA enzyme – biochemical, Tocris library, absorbance (AID 1345561; call rule not given here;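 note: 100% = enzyme without compound and 0% = no enzyme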); conditions: purified IucA enzyme assay, absorbance (OD) read-out; stronger effect = lower value;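 tested at 8 µM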
# [3] = viability loss in pontine glioma line – cell-based, SU-DIPG-XVII, MIPE5.0, CellTiter-Glo, qHTS, dose response (AID 1347060; cut-off not given, nearly all actives have AC50 up to about 26 µM;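 for AC50: cells exposed to compound for 48 hours before viability readout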); conditions: CellTiter-Glo ATP luminescence
# [4] = viability loss in pontine glioma line – cell-based, SU-DIPG-XIII, MIPE4.0, CellTiter-Glo, qHTS, dose response (AID 1347061; cut-off not given, nearly all actives have AC50 up to about 37 µM;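 note: cells exposed to compound for 48 hours before readout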); conditions: CellTiter-Glo ATP luminescence
# [5] = viability loss in pontine glioma line – cell-based, JHH-DIPG-1, MIPE4.0, CellTiter-Glo, qHTS, dose response (AID 1347062; cut-off not given, nearly all actives have AC50 up to about 27 µM;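 for AC50: cells exposed to compound for two days before readout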); conditions: JHH-DIPG-1 viability, CellTiter-Glo ATP luminescence
# [6] = viability loss in pontine glioma line – cell-based, SU-DIPG-IV, MIPE4.0, CellTiter-Glo, qHTS, dose response (AID 1347063; cut-off not given, nearly all actives have AC50 up to about 30 µM;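 note: compound exposure lasted 48 hours before the viability readout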); conditions: CellTiter-Glo ATP luminescence
# [7] = growth inhibition of DIPG cells – cell-based, MIPE5.0 library, qHTS (AID 1347068; cut-off not given, nearly all actives have IC50 up to about 30 µM); conditions: SU-DIPG-XXV viability
# [8] = MELAS cybrid and Rieske KO viability enhancers – cell-based, MELAS cybrids, Rieske KO mouse fibroblasts, CellTiter-Glo, primary screen (AID 1508586;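 active = mean z-score across replicates of 1.96 or higher in either the MELAS or the Rieske mutant cell line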;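 note: z relative to plate mean and SD of compound and empty wells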); conditions: low glucose
# [9] = galactose survival enhancers in mitochondrial complex I cybrids – cell-based, galactose medium, ATP luminescence, primary screen (AID 1645843;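 active = z-score of at least 1.8 in each of two replicates, scored against plate mean and spread of sample wells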;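 note: positive z means more ATP and so rescue of galactose-driven cybrid death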); conditions: complex I mutant cybrid cells, 72 h, stronger effect = higher value
# [10] = viability loss in pontine glioma line – cell-based, SU-DIPG-XIII, MIPE5.0, CellTiter-Glo, qHTS, dose response (AID 1347064; cut-off not given, nearly all actives have AC50 up to about 23 µM;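 for AC50: cells exposed to compound for 48 hours before the viability read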); conditions: CellTiter-Glo ATP luminescence
# [11] = viability loss in pontine glioma line – cell-based, SU-DIPG-XXV, MIPE5.0, CellTiter-Glo, qHTS, dose response (AID 1347065; cut-off not given, nearly all actives have AC50 up to about 26 µM;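 note: cells exposed to compound for 48 hours before ATP readout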); conditions: CellTiter-Glo ATP luminescence
# [12] = JHH-DIPG-1 glioma cell viability, MIPE5.0 library, CellTiter-Glo luminescence, qHTS (AID 1347067; cut-off not given, nearly all actives have AC50 up to about 26 µM;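 note: cells exposed to compound for 48 hours before readout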); conditions: JHH-DIPG-1 glioma viability, CellTiter-Glo ATP luminescence
# [13] = viability loss with induced miR-34 in A549 – imaging, A549 dox-inducible miR-34, nuclei and caspase counts, primary screen (AID 1347080;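 active = compounds whose cell count with miR-34 switched on is under 0.7 times the count with it off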); conditions: A549 miR-34 inducible, Hoechst nuclei count, 48 h
# [14] = compounds altering HSF1 focus formation in cells – imaging, Selleck Cancer Library (AID 1347162; in the data active = plate-normalised HSF1 focus index below about 0.46); conditions: human cells, HSF1 nuclear foci imaging, at 10 µM; SSMD: measured here: HSF1 foci SSMD mean; cell count: measured here: cell number; plate-normalised HSF1 focus index: stronger effect = lower value
# [15] = drug combination growth inhibition, ovarian cancer – cell-based, oncology-focused library, rucaparib conditional, profiling panel (AID 1508598); conditions: patient-derived ovarian cancer cells, CellTiter-Glo viability, 144 h, stronger effect = lower value
# [16] = growth inhibition of DIPG cells – cell-based, MIPE4.0 library, CellTiter-Glo luminescence, qHTS (AID 1347066; cut-off not given, nearly all actives have AC50 up to about 30 µM;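 note: cells exposed to compound for 48 hours before readout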); conditions: SU-DIPG-VI viability, CellTiter-Glo ATP luminescence
# [17] = MELAS cybrid survival, CellTiter-Glo 48 h, stronger effect = higher value
# [18] = Rieske KO mouse fibroblast survival, CellTiter-Glo 72 h
# [19] = stronger effect = lower value, cell number ratio, induced over uninduced
# [20] = measured here: relative caspase fold change +Dox/-Dox
# [21] = measured here: total cells with miR-34 induction, stronger effect = lower value
# [22] = measured here: total cells without miR-34 induction
# [23] = at 0.000305 µM, OCI-C5x cells, with rucaparib 10 µM, 100% = cells with rucaparib alone
# [24] = at 0.000305 µM, OCI-C5x cells, without rucaparib
# [25] = at 0.000305 µM, OCI-P5x cells, with rucaparib 20 µM, 100% = cells with rucaparib alone
# [26] = at 0.000305 µM, OCI-P5x cells, without rucaparib
# [27] = at 0.00122 µM, OCI-C5x cells, with rucaparib 10 µM, 100% = cells with rucaparib alone
# [28] = at 0.00122 µM, OCI-C5x cells, without rucaparib
# [29] = at 0.00122 µM, OCI-P5x cells, with rucaparib 20 µM, 100% = cells with rucaparib alone
# [30] = at 0.00122 µM, OCI-P5x cells, without rucaparib
# [31] = at 0.00488 µM, OCI-C5x cells, with rucaparib 10 µM, 100% = cells with rucaparib alone
# [32] = at 0.00488 µM, OCI-C5x cells, without rucaparib
# [33] = at 0.00488 µM, OCI-P5x cells, with rucaparib 20 µM, 100% = cells with rucaparib alone
# [34] = at 0.00488 µM, OCI-P5x cells, without rucaparib
compound,measurement,setting,value
CCCCC[C@H](O)/C=C/[C@H]1[C@H](O)CC(=O)[C@@H]1C/C=C\CCCC(=O)O,parasite load remaining,[1],43.5% (inactive)
same,viability,[1],99.5%
same,remaining activity,[2],127% (inactive)
same,outcome,[3],inactive
same,outcome,[4],inactive
same,outcome,[5],inactive
same,outcome,[6],inactive
same,outcome,[7],inactive
same,z-score,[8]; [17],0.0898 (inactive)
same,z-score,[8]; [18],-0.895
same,z-score,[9],-0.165 (inactive) and 0.63 (inactive)
CCC(C)N(C)C(=O)c1cc2ccccc2c(-c2ccccc2Cl)n1 (centres undefined),remaining activity,[2],91.6% (inactive)
same,outcome,[3],inactive
same,outcome,[5],inactive
same,outcome,[10],inactive
same,outcome,[11],inactive
same,outcome,[12],inactive
same,fold change,[13]; [19],0.969 (inactive) and 0.89 (inactive)
same,fold change,[13]; [20],1.99 and 1.15
same,cell count,[13]; [21],8810 and 6770
same,cell count,[13]; [22],9100 and 7610
same,z-score,[9],0.245 (inactive) and 0.79 (inactive)
O=c1[nH]c(-c2ccc(C(F)(F)F)cc2)nc2c1CSCC2,remaining activity,[2],117% (inactive)
same,outcome,[3],inactive
same,outcome,[5],inactive
same,outcome,[12],inactive
same,outcome,[7],inactive
same,fold change,[13]; [19],0.924 (inactive) and 0.863 (inactive) and 0.929 (inactive)
same,fold change,[13]; [20],0.982 and 0.937 and 1.32
same,cell count,[13]; [21],4310 and 5060 and 7820
same,cell count,[13]; [22],4660 and 5860 and 8410
same,SSMD,[14],1.98
same,cell count,[14],7170
same,plate-normalised HSF1 focus index,[14],1.12 (inactive)
same,z-score,[8]; [17],-0.501 (inactive)
same,z-score,[8]; [18],0.33
same,viability,[15]; [23],100% (inactive)
same,viability,[15]; [24],93.7% (active)
same,viability,[15]; [25],98.7% (active)
same,viability,[15]; [26],103% (inactive)
same,viability,[15]; [27],108% (inactive)
same,viability,[15]; [28],99.5% (active)
same,viability,[15]; [29],107% (inactive)
same,viability,[15]; [30],106% (inactive)
same,viability,[15]; [31],121% (inactive)
same,viability,[15]; [32],102% (inactive)
same,viability,[15]; [33],110% (inactive)
same,viability,[15]; [34],99.8% (active)
same,viability,"[15]; at 0.0195 µM, OCI-C5x cells, with rucaparib 10 µM, 100% = cells with rucaparib alone",109% (inactive)
same,viability,"[15]; at 0.0195 µM, OCI-C5x cells, without rucaparib",102% (inactive)
same,viability,"[15]; at 0.0195 µM, OCI-P5x cells, with rucaparib 20 µM, 100% = cells with rucaparib alone",114% (inactive)
same,viability,"[15]; at 0.0195 µM, OCI-P5x cells, without rucaparib",113% (inactive)
same,viability,"[15]; at 0.0781 µM, OCI-C5x cells, with rucaparib 10 µM, 100% = cells with rucaparib alone",110% (inactive)
same,viability,"[15]; at 0.0781 µM, OCI-C5x cells, without rucaparib",104% (inactive)
same,viability,"[15]; at 0.0781 µM, OCI-P5x cells, with rucaparib 20 µM, 100% = cells with rucaparib alone",106% (inactive)
same,viability,"[15]; at 0.0781 µM, OCI-P5x cells, without rucaparib",105% (inactive)
same,viability,"[15]; at 0.313 µM, OCI-C5x cells, with rucaparib 10 µM, 100% = cells with rucaparib alone",107% (inactive)
same,viability,"[15]; at 0.313 µM, OCI-C5x cells, without rucaparib",102% (inactive)
same,viability,"[15]; at 0.313 µM, OCI-P5x cells, with rucaparib 20 µM, 100% = cells with rucaparib alone",105% (inactive)
same,viability,"[15]; at 0.313 µM, OCI-P5x cells, without rucaparib",94.6% (active)
same,viability,"[15]; at 1.25 µM, OCI-C5x cells, with rucaparib 10 µM, 100% = cells with rucaparib alone",107% (inactive)
same,viability,"[15]; at 1.25 µM, OCI-C5x cells, without rucaparib",99.4% (active)
same,viability,"[15]; at 1.25 µM, OCI-P5x cells, with rucaparib 20 µM, 100% = cells with rucaparib alone",113% (inactive)
same,viability,"[15]; at 1.25 µM, OCI-P5x cells, without rucaparib",103% (inactive)
same,viability,"[15]; at 5 µM, OCI-C5x cells, with rucaparib 10 µM, 100% = cells with rucaparib alone",115% (inactive)
same,viability,"[15]; at 5 µM, OCI-C5x cells, without rucaparib",112% (inactive)
same,viability,"[15]; at 5 µM, OCI-P5x cells, with rucaparib 20 µM, 100% = cells with rucaparib alone",105% (inactive)
same,viability,"[15]; at 5 µM, OCI-P5x cells, without rucaparib",99% (active)
same,z-score,[9],0.565 (inactive)
CC(C)[C@H](CO)Nc1nc(Nc2ccc(C(=O)O)c(Cl)c2)c2ncn(C(C)C)c2n1,remaining activity,[2],110% (inactive)
same,outcome,[3],inactive
same,outcome,[4],inactive
same,outcome,[10],inactive
same,AC50,[16],23.5 µM (active)
same,outcome,[12],inactive
same,outcome,[7],inactive
same,fold change,[13]; [19],0.902 (inactive)
same,fold change,[13]; [20],0.706
same,cell count,[13]; [21],8820
same,cell count,[13]; [22],9770
same,z-score,[9],0.185 (inactive)
CCOC(=O)C1=C(N)Oc2ccc(Br)cc2C1C(C#N)C(=O)OCC (centres undefined),remaining activity,[2],92.3% (inactive)
same,AC50,[3],26.3 µM (active)
same,outcome,[4],inactive
same,AC50,[5],23.5 µM (active)
same,AC50,[11],23.5 µM (active)
same,AC50,[16],20.9 µM (active)
same,outcome,[7],inactive
same,fold change,[13]; [19],1.02 (inactive)
same,fold change,[13]; [20],1.4
same,cell count,[13]; [21],6950
same,cell count,[13]; [22],6840
same,z-score,[9],-0.87 (inactive)
CCN(CC)CCCC(C)Nc1nc(C)cc(Nc2ccc3nc(C)cc(N)c3c2)n1 (centres undefined),remaining activity,[2],104% (inactive)
same,outcome,[3],inactive
same,outcome,[4],inactive
same,outcome,[6],inactive
same,outcome,[10],inactive
same,outcome,[16],inactive
same,outcome,[12],inactive
same,outcome,[7],inactive
same,fold change,[13]; [19],0.97 (inactive) and 0.925 (inactive)
same,fold change,[13]; [20],0.421 and 1.06
same,cell count,[13]; [21],7920 and 8660
same,cell count,[13]; [22],8160 and 9370
same,SSMD,[14],3.48
same,cell count,[14],7010
same,plate-normalised HSF1 focus index,[14],1.21 (inactive)
same,z-score,[8]; [17],-0.488 (inactive)
same,z-score,[8]; [18],-2.27
same,z-score,[9],2.71 (active)
Oc1ccc2ccccc2c1SSc1c(O)ccc2ccccc12,parasite load remaining,[1],35.3% (inactive)
same,viability,[1],87.1%
same,remaining activity,[2],112% (inactive)
same,AC50,[3],14.8 µM (active)
same,AC50,[5],23.5 µM (active)
same,AC50,[6],18.7 µM (active)
same,AC50,[10],14.8 µM (active)
same,AC50,[11],11.8 µM (active)
same,AC50,[16],23.5 µM (active)
same,AC50,[12],10.5 µM (active)
same,outcome,[7],inactive
same,fold change,[13]; [19],0.974 (inactive) and 0.952 (inactive) and 0.85 (inactive)
same,fold change,[13]; [20],1 and 0.368 and 2.34
same,cell count,[13]; [21],7700 and 7960 and 7720
same,cell count,[13]; [22],7910 and 8360 and 9070
same,z-score,[8]; [17],2.05 (active)
same,z-score,[8]; [18],-0.0374
same,z-score,[9],-1.38 (inactive) and -0.86 (inactive)
N#Cc1c(O)c2c(-c3ccc(-c4ccccc4O)cc3)csc2[nH]c1=O,remaining activity,[2],103% (inactive)
same,outcome,[3],inactive
same,outcome,[4],inactive
same,outcome,[5],inactive
same,outcome,[6],inactive
same,outcome,[11],inactive
same,outcome,[16],inactive
same,outcome,[12],inactive
same,outcome,[7],inactive
same,fold change,[13]; [19],0.919 (inactive) and 1.01 (inactive)
same,fold change,[13]; [20],0.924 and 1.54
same,cell count,[13]; [21],10000 and 9660
same,cell count,[13]; [22],10900 and 9540
same,SSMD,[14],3.35
same,cell count,[14],7410
same,plate-normalised HSF1 focus index,[14],1.12 (inactive)
same,z-score,[8]; [17],-0.277 (inactive)
same,z-score,[8]; [18],1.29
same,viability,[15]; [23],106% (inactive)
same,viability,[15]; [24],121% (inactive)
same,viability,[15]; [25],114% (inactive)
same,viability,[15]; [26],119% (inactive)
same,viability,[15]; [27],115% (inactive)
same,viability,[15]; [28],131% (inactive)
same,viability,[15]; [29],119% (inactive)
same,viability,[15]; [30],107% (inactive)
same,viability,[15]; [31],111% (inactive)
same,viability,[15]; [32],126% (inactive)
same,viability,[15]; [33],116% (inactive)
same,viability,[15]; [34],113% (inactive)
